# Some of the results follow. Unmarked numbers belong to inactive results. No rule for the calls is given here.
# Assay: redox cycling hydrogen peroxide production, dose response, artefact control, biochemical, probe assessment (AID 672)
# Conditions: Redox cycling H2O2 generation, DTT, phenol red/HRP
smiles,measurement,value
CCc1ccc(NC(=O)CSc2nc3ccccc3c(=O)n2CCN2CCOCC2)cc1,EC50,> 50 µM
